# Most compounds without a hit are left out; they make up all but 11% or so of the library.
# NIH3T3 tox – cytotoxic compounds in NIH 3T3 cells; NIH 3T3 viability, CellTiter-Glo ATP luminescence, 48-72 h; Potency, µM (series often up to 96.7 µM), without a hit: top-dose activity change, negative = cytotoxicity, most hits filed as inhibitors; AID 1345082; actives 4.3% (n = 94,000); further: on the % scale 0 is the no-effect control and ±100 the full control effect; nearly all actives have a fitted effect of over 55% in size
#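 Viability of NIH 3T3 cells after 48 or 72 hr compound treatment at 37 °C was assessed by CellTiter-Glo, with luminescence imaged following a 10 min room-temperature step.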
# HEK cytotox – HEK 293 cell cytotoxicity; Potency, µM (titrated, usually from 115 µM), without a hit: at the highest dose activity change, negative = cytotoxicity, hits mostly inhibitors; actives 6.6% (n = 94,000); HEK 293 viability, ATP luminescence (CellTiter-Glo), 48-72 h; further: on the % scale 0 is the no-effect control and ±100 the full control effect; nearly all actives have a fitted effect of over 60% in size
#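 Read-out: CellTiter-Glo ATP luminescence. Cells: HEK 293, 250 cells/well. Exposure: 48 or 72 hr, 37 degree Celsius.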
# FLuc inh – inhibitors of firefly (Photinus pyralis) luciferase. P08659. purified P. pyralis luciferase, luminescence, biochemical. actives 2.5% (n = 76,000). Potency, µM (titrated, usually from 115 µM), most hits filed as inhibitors; further: on the % scale 0 is the no-effect control and ±100 the full control effect; nearly all actives have a fitted effect of over 65% in size
# Target sequence (P08659 whole entry, looked up): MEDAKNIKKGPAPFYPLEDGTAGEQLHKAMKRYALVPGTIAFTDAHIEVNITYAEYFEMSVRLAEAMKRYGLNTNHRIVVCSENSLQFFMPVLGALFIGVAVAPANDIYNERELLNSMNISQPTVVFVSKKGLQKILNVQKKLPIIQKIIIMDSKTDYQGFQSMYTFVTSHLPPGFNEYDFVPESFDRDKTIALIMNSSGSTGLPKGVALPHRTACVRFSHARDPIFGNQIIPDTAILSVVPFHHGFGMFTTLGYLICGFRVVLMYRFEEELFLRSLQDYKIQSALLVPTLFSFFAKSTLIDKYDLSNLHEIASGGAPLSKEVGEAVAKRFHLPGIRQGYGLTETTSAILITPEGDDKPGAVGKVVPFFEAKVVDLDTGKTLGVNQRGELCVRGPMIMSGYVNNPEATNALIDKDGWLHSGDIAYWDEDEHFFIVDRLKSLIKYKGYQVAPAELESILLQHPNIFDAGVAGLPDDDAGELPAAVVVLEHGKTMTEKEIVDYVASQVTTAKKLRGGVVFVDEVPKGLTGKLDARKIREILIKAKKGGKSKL
#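 Purified P. pyralis luciferase (10nM final) in 50mM Tris acetate pH 7.5, 10mM Mg acetate, 0.01% Tween-20, 0.05% BSA with 10uM D-luciferin and 10uM ATP. Compounds titrated qHTS. Luminescence imaged on CCD.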
# hNpr1 antagonist – antagonists of human natriuretic peptide receptor Npr1 | actives 1.6% (n = 76,000) | HEK293 hNpr1 GloSensor cGMP, ANP-stimulated luminescence | AID 1347048 | P16066 | Potency, µM (highest dose often 46.3 µM), without a hit: at the top dose activity change, negative = inhibition, most hits filed as inhibitors; calls by dose curve; further: on the % scale 0 is the no-effect control and ±100 the full control effect; nearly all actives have a fitted effect of over 60% in size
#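 Compound pre-incubated 30 min at room temperature on GloSensor-loaded HEK293 cells stably carrying hNpr1 and the pGS-40F cGMP biosensor. Stimulation uses hNppA at 0.1 nM final; luminescence is taken at baseline and 20 min post-agonist.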
# Npr1 antag conf – hNpr1 antagonism, confirmation assay; shares compounds with hNpr1 antagonist; HEK293 hNpr1 cGMP GloSensor luminescence, ANP-stimulated; Potency, µM (doses to about 57.6 µM), inactives show top-dose activity change, negative = inhibition, usual class: inhibitors; actives 76% (n = 1,400); AID 1347044; calls by dose curve; further: nearly all actives have a fitted effect of over 70% in size
# Npr2 selectivity – selectivity test of Npr1 antagonists against human Npr2 | actives 67% (n = 1,400) | HEK293 hNpr2 GloSensor cGMP luminescence, CNP-stimulated | Potency, µM (doses to about 57.6 µM), for inactives: at the top dose activity change, negative = inhibition, hits mostly inhibitors | AID 1347046 | shares compounds with hNpr1 antagonist; calls by dose curve; further: nearly all actives have a fitted effect of over 70% in size
# FLuc counter – counter-screen for Npr1 antagonists: firefly luciferase inhibitors | shares compounds with hNpr1 antagonist | purified FLuc enzyme, luminescence, Km substrate | Potency, µM (top dose mostly 57.6 µM), without a hit: at the highest dose activity change, negative = inhibition, usual class: inhibitors | actives 0.7% (n = 1,400); further: 0% is about no effect
# GloSensor ctrl – reduces cGMP signal in GloSensor control cells | shares compounds with hNpr1 antagonist | HEK293 GloSensor cGMP, SNP-stimulated, luminescence | Potency, µM (series often up to 57.6 µM), inactives show top-dose activity change, negative = inhibition, usual class: inhibitors | actives 69% (n = 1,400); calls by dose curve; further: on the % scale 0 is the no-effect control and ±100 the full control effect; nearly all actives have a fitted effect of over 70% in size
# * = called active by the depositor; i = inactive; ? = inconclusive; / = not tested or not shown; [ ] = dose if it differs, or a comment. Unless noted, the call rests on the fitted dose curve; in most records, active means well fitted curve in the direction sought with a large enough effect; inconclusive means small, poorly fitted or top-dose-only effect, or another doubt; inactive means no such curve, though single readings can be large; an effect the other way counts as inactive or inconclusive. Potency means the concentration at half of the fitted maximal effect.
SMILES,NIH3T3 tox,HEK cytotox,FLuc inh,hNpr1 antagonist,Npr1 antag conf,Npr2 selectivity,FLuc counter,GloSensor ctrl
COc1cccc(-c2cc(-c3ccccc3)nc3c(C)noc23)c1,?,?,i,1%[70.6 µM],/,/,/,/
Cc1ccc(C2Cn3nnc(-c4nc(C5CCCCC5)no4)c3CO2)c(C)c1 (centres undefined),-30%,?,i,?,14µM*,14µM*,-1%,1%
Cc1nc2c(c(-c3ccc(O)cc3)n1)CN(Cc1cccc3ccccc13)CC2,?,?,i,-16%,-21%,-13%[86.2 µM],-1%[86.2 µM],i
O=C(NCC1CC1)C1CCN(c2nc3ncccc3o2)CC1,-17%[138 µM],-2%[172 µM],/,/,/,/,/,/
O=C(NCCc1ccccc1)C1CCc2ncc(-c3ccsc3)n2C1 (centres undefined),?,?,i,?,?,-25%,3%,-29%
COc1ccc(C(=O)N2CCCN(c3cc(-c4ccccc4)[nH]n3)CC2)c(OC)c1,-19%,40µM*,i,?,24µM*,?,2%,24µM*
Cc1ccc(C(=O)N2CCN(c3cc(-c4cccs4)[nH]n3)CC2)c(C)c1,7.9µM*,45µM*,i,?,27µM*,24µM*,4%,27µM*
CCC(=O)N1CCN(c2nc3c(s2)CC(C(=O)N2CCCCC2)CC3)CC1 (centres undefined),-18%,-22%,i,-4%,/,/,/,/
O=C(Nc1ccc(F)c(F)c1)c1cc2n(n1)CC(c1ccc(Br)cc1)OC2 (centres undefined),?,?,i,?,24µM*,?,0%,?
c1ccc(-c2nc3ncccc3[nH]2)nc1,?,?,i,21%[70.6 µM],/,/,/,/
COc1ccc(CN2CC(O)CN(C(=O)c3cccc(C(F)(F)F)c3)CC2=O)cc1 (centres undefined),-25%,?,/,/,/,/,/,/
O=C1NN=C(c2cccnc2)C12CCN([S+](=O)([O-])c1cccc(C(F)(F)F)c1)CC2,?,?,i,?,22µM*,22µM*,2%,24µM*
CN1C(=O)CCC2(CNC(=O)CCc3ccccc3)CCC=C12 (centres undefined),-10%,i,/,/,/,/,/,/
O=C(Nc1ccc(Cl)cc1)c1nc2c(o1)CCN(Cc1cc(F)ccc1F)CC2,?,?,i,13µM*,16µM*,13µM*,0%[86.2 µM],9.9µM*
CC1=C(C(=O)OC(C)C)C(c2ccc(Cl)cc2)N2C(CC(=O)N3CCCC3)=CSC2=N1 (centres undefined),?,?,i,?,-29%,?,0%,-18%
C[C@@H]1C(=O)O[C@H]2[C@H]1CC[C@@]1(C)Cc3sc(NC(=O)c4ccc(N(C)C)cc4)nc3[C@@H](C)[C@H]21,32µM*,?,i,8.9µM*,14µM*,?,-1%,11µM*
Cc1ccc(CN2CC(Oc3ccc(-c4noc(-c5cccnc5)n4)cc3)C2)o1,?,?,i,13µM*,19µM*,24µM*,?,22µM*
CN(C)CCCC(=O)N1Cc2ccccc2CC2(CCCCN2CC2CCNCC2)C1 (centres undefined),-3%,-5%,/,/,/,/,/,/
O=C(c1ccccc1)N1CCCC(C(=O)N2CCC(N3Cc4cccn4C3=O)CC2)C1 (centres undefined),-16%,-20%,/,/,/,/,/,/
COc1ccc(-c2noc(CC3CCN(C(=O)c4ccc(OC)nc4OC)CC3)n2)cc1,?,20µM*,i,4µM*,5.4µM*,8.6µM*,2%,6.1µM*

# Screening results: PubChem BioAssay, National Center for Advancing Translational Sciences (NCATS)
